# According to PubChem BioAssay (NCI):
# This is part of a sample that, as a whole, favours compounds with a hit. Of some 83,000 tested, about 20% had one in any assay.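 In brief: 96-well plates, 48 h treatment, single concentration, percent growth endpoint.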 A number with no mark means an inactive call. Activity calls are given as the source filed them. Rule for the calls: active = growth percent below 10; inactive = the rest.
# Tests used:
# Assay in all cases: NCI-60 one-dose screen, 48 h (100 = growth as untreated, 0 = no growth, -100 = all killed)
# Details in all cases: 10 µM unless noted
# HCT-15 colon = tested on: HCT-15 colon
# HT29 colon = tested on: HT29 colon
# SNB-75 CNS = tested on: SNB-75 CNS
# SNB-19 CNS = tested on: SNB-19 CNS
# U251 CNS = tested on: U251 CNS
# PC-3 prostate = tested on: PC-3 prostate
# SK-MEL-5 melanoma = tested on: SK-MEL-5 melanoma
# UACC-62 melanoma = tested on: UACC-62 melanoma
# LOX IMVI melanoma = tested on: LOX IMVI melanoma
# SK-MEL-28 melanoma = tested on: SK-MEL-28 melanoma
# SK-MEL-2 melanoma = tested on: SK-MEL-2 melanoma
# EKVX NSCLC = tested on: EKVX NSCLC
# SN12C renal = tested on: SN12C renal
# UO-31 renal = tested on: UO-31 renal
# TK-10 renal = tested on: TK-10 renal
# ACHN renal = tested on: ACHN renal
# CAKI-1 renal = tested on: CAKI-1 renal
# A498 renal = tested on: A498 renal
# CCRF-CEM leukemia = tested on: CCRF-CEM leukemia
# MOLT-4 leukemia = tested on: MOLT-4 leukemia
SMILES,growth (HCT-15 colon),growth (HT29 colon),growth (SNB-75 CNS),growth (SNB-19 CNS),growth (U251 CNS),growth (PC-3 prostate),growth (SK-MEL-5 melanoma),growth (UACC-62 melanoma),growth (LOX IMVI melanoma),growth (SK-MEL-28 melanoma),growth (SK-MEL-2 melanoma),growth (EKVX NSCLC),growth (SN12C renal),growth (UO-31 renal),growth (TK-10 renal),growth (ACHN renal),growth (CAKI-1 renal),growth (A498 renal),growth (CCRF-CEM leukemia),growth (MOLT-4 leukemia)
COc1cccc(-c2nc(-c3ccc(NC(=O)OC(C)C)cc3)[nH]c2-c2ccnc(Br)c2)c1,4.09% (active),18.3%,23.6%,40.3%,32.7%,17.5%,21.9%,9.86% (active),2.73% (active),37.7%,25.6%,27.6%,30.8%,9.01% (active),48.6%,14.5%,28%,-4.13% (active),18.3%,10.3%
Cc1ccc(S(=O)(=O)N/N=C/C2(c3ccccc3)CC2)cc1,115%,109%,88.2%,99.3%,103%,93.7%,105%,102%,96.9%,106%,126%,99%,98.7%,93.2%,120%,109%,92.6%,86.6%,88.5%,90.5%
COc1cc(C)c(Cc2cnc(N)nc2N)cc1OC,113%,109%,104%,98.9%,97.7%,94.3%,105%,99.5%,94.9%,118%,87%,100%,105%,88.4%,116%,96.6%,97.8%,107%,108%,62.6%
COc1cc2cc(Oc3ccc(NC(=O)Nc4ccc(Cl)c(Cl)c4)cc3)c(C)nc2cc1OCCN1CCOCC1,88.9%,90.1%,92.9%,90.5%,96.6%,76.7%,50.8%,77.8%,93.5%,101%,107%,66.4%,91.5%,83.9%,124%,93.4%,87.5%,72.8%,65%,62.7%
Fc1cc(-c2nnc3sc(-c4ccc(Cl)cc4Cl)nn23)c(Cl)cc1Cl,90.7%,72.1%,49.1%,79.5%,75.5%,94.4%,67.4%,92.3%,96.2%,69.3%,94.7%,73.3%,82.8%,73%,109%,73.7%,86.5%,109%,-78.6% (active),134%
CCOC(=O)C1=C(N)Oc2c(sc3c(C)cccc23)C1c1ccc(F)cc1 (stereo not given),6.3% (active),2.47% (active),-4.15% (active),26.3%,19.4%,12%,16.3%,17.4%,14%,56.8%,42.5%,44.9%,30.5%,40.7%,76%,30.7%,2.3% (active),-5.94% (active),4.35% (active),10.2%
COc1ccn2c(C(C)=O)cc(C(=O)c3ccc4c(c3)Sc3ccccc3N4)c2c1,15%,-0.653% (active),21.1%,40.3%,17.9%,23.8%,-39.7% (active),35.9%,19.7%,46.7%,27.3%,37.6%,25.3%,28.3%,29.6%,20.7%,15.9%,-17.8% (active),8.15% (active),13.1%
C[C@]12CC[C@@H]3c4cc(OC(F)F)c(OS(N)(=O)=O)cc4CC[C@H]3[C@@H]1CC[C@@H]2O,13.2%,13.9%,-15.7% (active),48.4%,28.2%,25.5%,6.56% (active),55.7%,28.6%,53.6%,46.3%,40.2%,32.6%,40.1%,94.2%,44.9%,41.4%,-8.42% (active),16.5%,18.7%
Cc1ccc(-c2nc(SCC(=O)Nc3nc(-c4ccc(Cl)cc4)cs3)[nH]c(=O)c2C#N)cc1,90.2%,95.9%,87.4%,108%,94%,90.3%,102%,90.5%,108%,108%,82.9%,101%,110%,88.4%,103%,101%,96.1%,85.2%,103%,90.4%
c1cc(-c2nnc(SSc3ncnc4nc[nH]c34)o2)ccn1,37.3%,18.9%,56.8%,93.1%,72.4%,51%,72.1%,11.8%,9.77% (active),76.2%,15.9%,82.3%,55.8%,30%,17%,45%,-6.89% (active),63%,21.8%,18%
COc1cccc(Oc2ccccc2NC(=O)CNC(=O)c2cccc3ccccc23)c1,17.8% [5 µM],6.01% [5 µM] (active),28% [5 µM],41.7% [5 µM],23.2% [5 µM],26.2% [5 µM],11.7% [5 µM],16.1% [5 µM],26.1% [5 µM],57.5% [5 µM],30% [5 µM],35.3% [5 µM],31.4% [5 µM],39.8% [5 µM],58.5% [5 µM],33.7% [5 µM],23.8% [5 µM],-16.3% [5 µM] (active),15.4% [5 µM],12.3% [5 µM]
COc1cc(C(=O)/C=C/c2ccc(OCCCCCC[P+](c3ccccc3)(c3ccccc3)c3ccccc3)cc2)cc(OC)c1OC,-54.7% (active),-14.1% (active),-11.1% (active),-73.3% (active),-100% (active),-54.9% (active),-100% (active),-80.3% (active),-100% (active),-60.4% (active),-67.3% (active),-9.14% (active),-63.8% (active),1.6% (active),-72% (active),-44.5% (active),13.2%,-42% (active),20.3%,14%
CCCCNC(=O)Oc1ccc(/C(=C(\C)c2ccc(Cl)cc2)c2ccc(OCCN(CC)CC)cc2)cc1,19.5%,-10.2% (active),64.9%,86%,50.7%,60.9%,78.4%,74.6%,71.5%,74.9%,117%,75%,75.4%,47.8%,88.6%,93.7%,81.4%,71%,64.4%,58.4%
c1ccc2cc(C[n+]3ccn(CCCCCCn4cc[n+](Cc5ccc6ccccc6c5)c4)c3)ccc2c1,96.4%,22.8%,26.7%,48.8%,34.4%,65.4%,42.3%,50.1%,66.8%,63.4%,36%,37.3%,34.9%,97.2%,83.1%,72.5%,95.4%,10%,84.2%,74.9%
CCCCCCn1c(-c2ccc(C(=O)O/N=C(\N)c3ccc4ccccc4c3)cc2)nc(-c2ccccc2)c1-c1ccccc1,49.3%,74.5%,16%,68.9%,50.2%,51.3%,68.2%,61.1%,-88.6% (active),72.9%,88.6%,18%,45.6%,-85.4% (active),47.4%,0.0407% (active),33.9%,51.4%,18.5%,41.2%
